From the supplement of paper PMC10121225
Counter-ions that a name gives are not always drawn.

system: hN + hpA co-culture (H1 iNGN2 human neurons + human primary astrocytes); assay: presynaptic density (SYNAPSIN1 puncta per MAP2 neurite area), Z-score vs DMSO controls; higher = more presynaptic puncta (synapse-promoting); conditions: 3 µM; 72 h
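Further: immunostained co-cultures imaged by high-content microscopy, Z-score per plate against mean and SD of 0.1% DMSO wells, compounds added on differentiation day 18, analysed day 21.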

Question: For O=c1[nH]c2ccc(Cl)cc2c(N[C@@H]2CN3CCC2CC3)c1-c1nc2ccccc2[nH]1, which “presynaptic density (Z-score)” value is on record?
Answer: -2.58

Question: O=C(O)CNC(=O)c1c(O)c2ccccc2n(Cc2ccccc2)c1=O was tested. Which “presynaptic density (Z-score)” value did it give?
Answer: 0.0398

Question: With O=C1CC[C@@]2(O)[C@H]3Cc4ccc(O)c5c4[C@@]2(CCN3CC2CC2)[C@H]1O5 [Naltrexone HCl] as the molecule, how does the “presynaptic density (Z-score)” value read?
Answer: 1.84

Question: With C[C@@]12N[C@@H](Cc3ccccc31)c1ccccc12 [(-)-MK 801 maleate] as the molecule, how does the “presynaptic density (Z-score)” value read?
Answer: -0.122

Question: For COc1ccc(C(=O)N2CCCC2=O)cc1 [Aniracetam], which “presynaptic density (Z-score)” value is on record?
Answer: 0.286

Question: Which “presynaptic density (Z-score)” value does the source give for CCOC(=O)c1cncn1[C@H](C)c1ccccc1 [Etomidate] here?
Answer: 0.377

Question: For CC[C@@H]1/C=C/C=C/C[C@H](C)[C@H](O)[C@](C)(O)C(=O)[C@H](C)[C@@H](O)[C@H](C)C(=O)[C@H](C)[C@@H](O)[C@H](C)/C=C/C(=O)O[C@H]2[C@@H](C)[C@@H](CC1)O[C@@]1(CC[C@@H](C)[C@@H](C[C@H](C)O)O1)[C@@H]2C [Oligomycin A], which “presynaptic density (Z-score)” value is on record?
Answer: -1.28

Question: With O=[N+]([O-])C=Cc1ccc2c(c1)OCO2 [MNS (3,4-Methylenedioxy-Œ≤-nitrostyrene] as the molecule, how does the “presynaptic density (Z-score)” value read?
Answer: -0.543

Question: How did the “presynaptic density (Z-score)” value turn out when CCC(COC(=O)c1cc(OC)c(OC)c(OC)c1)(c1ccccc1)N(C)C (centres undefined) was run?
Answer: 0.31

Question: How did the “presynaptic density (Z-score)” value turn out when C=C1C[C@@H]2[C@H](CC[C@]3(C)C(=O)CC[C@@H]23)[C@@]2(C)C=CC(=O)C=C12 [Exemestane] was run?
Answer: 0.646

Question: Cc1sc2c(c1C)C(c1ccc(Cl)cc1)=N[C@@H](CC(=O)OC(C)(C)C)c1nnc(C)n1-2 was tested. Which “presynaptic density (Z-score)” value did it give?
Answer: 2.8

Question: For CC(=O)O[C@H]1C[C@@H]2CC[C@@H]3[C@H](CC[C@@]4(C)[C@H]3C[C@H]([N+]3(C)CCCCC3)[C@@H]4OC(C)=O)[C@@]2(C)C[C@@H]1[N+]1(C)CCCCC1 [Pancuronium dibromide], which “presynaptic density (Z-score)” value is on record?
Answer: -0.361

Question: Which “presynaptic density (Z-score)” value does the source give for O=C(O[C@H]1C[C@H]2CC[C@@H](C1)[N+]21CCCC1)C(O)(c1ccccc1)c1ccccc1 [Trospium chloride] here?
Answer: -0.748

Question: Cc1cc2c(C(C)C)c(O)c(O)c(C=O)c2c(O)c1-c1c(C)cc2c(C(C)C)c(O)c(O)c(C=O)c2c1O was tested. Which “presynaptic density (Z-score)” value did it give?
Answer: -4.31

Question: How did the “presynaptic density (Z-score)” value turn out when CCc1c(C(=O)C(N)=O)c2c(OCC(=O)O)cccc2n1Cc1ccccc1 was run?
Answer: 0.584

Question: How did the “presynaptic density (Z-score)” value turn out when CN1CCCCC1Cn1cc(C(=O)c2cc([N+](=O)[O-])ccc2I)c2ccccc21 (centres undefined) was run?
Answer: -0.667

Question: For N[C@@H]1C[C@H]1c1ccccc1 [Tranylcypromine (2-PCPA) HCl], which “presynaptic density (Z-score)” value is on record?
Answer: 0.259

Question: With CN1CCc2cc3c(cc2C1C1OC(=O)c2c1ccc1c2OCO1)OCO3 (single isomer, unassigned; (+)) [(+)-Bicuculline] as the molecule, how does the “presynaptic density (Z-score)” value read?
Answer: -0.322

Question: For C[C@@H]1O[C@@H](O[C@H]2C[C@@H](O)[C@]3(CO)[C@H]4[C@H](O)C[C@]5(C)[C@@H](C6=CC(=O)OC6)CC[C@]5(O)[C@@H]4CC[C@]3(O)C2)[C@H](O)[C@H](O)[C@H]1O [Ouabain], which “presynaptic density (Z-score)” value is on record?
Answer: -1.54

Question: Which “presynaptic density (Z-score)” value does the source give for Cc1cc(SCc2sc(-c3ccc(C(F)(F)F)c(F)c3)nc2C)ccc1OCC(=O)O here?
Answer: 0.227

Question: How did the “presynaptic density (Z-score)” value turn out when Cn1cc(C2=C(c3cn(C4CCN(Cc5ccccn5)CC4)c4ccccc34)C(=O)NC2=O)c2ccccc21 [Enzastaurin] was run?
Answer: 0.0046

Question: C[C@](O)(COc1ccc(C#N)cc1)C(=O)Nc1ccc(C#N)c(C(F)(F)F)c1 was tested. Which “presynaptic density (Z-score)” value did it give?
Answer: -0.892

Question: CCCN1CCO[C@@H]2c3cc(O)ccc3OC[C@H]21 was tested. Which “presynaptic density (Z-score)” value did it give?
Answer: 0.0588

Question: With CCN(CC)C(=O)c1ccc(C2=CC3(CCNCC3)Oc3cccc(O)c32)cc1 as the molecule, how does the “presynaptic density (Z-score)” value read?
Answer: -0.78
